Assay results: the supplement of paper PMC4894684
Counter-ions that a name gives are not always drawn. ± gives the standard deviation of the averaged measurements.

System: Toxoplasma gondii RH (in HFF)
Assay: parasite growth relative to the screen mean (all compounds = 100%); higher = less inhibition of parasite growth
Details: 5 µM; 72 h; oxygen 21 %
Procedure, shortened: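 Library compounds (10 mM DMSO stocks) were pin-transferred to 5 µM final onto confluent human foreskin fibroblasts in 96-well plates, then infected within 2 h with RH β-Gal–GFP Toxoplasma (MOI 1:5) and grown 72 h at 21% O2. Parasite number came from a CPRG β-Gal assay against in-plate standard curves. Growth is expressed relative to the screen mean (all compounds = 100%), averaged over two screens. Uninfected host-cell viability was checked by CellTiter-Blue.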

Question: For `CC(C)NCCN(C(C)C)S(=O)(=O)c1ccc(Cl)cc1Cl`, which parasite growth is on record?
Answer: Its parasite growth is 142 ± 34%.

Question: With `CS(=O)(=O)Nc1ccc([N+](=O)[O-])cc1Oc1ccccc1` [Nimesulide] as the molecule, how does the parasite growth read?
Answer: Its parasite growth is 98.5 ± 4.5%.

Question: `Cc1ccc(=O)n(-c2ccccc2)c1` [Pirfenidone] was tested. Which parasite growth did it give?
Answer: Its parasite growth is 128 ± 11%.

Question: With `CC1CCN(CCCC(=O)c2ccc(F)cc2)CC1` [Melperone hydrochloride] as the molecule, how does the parasite growth read?
Answer: Its parasite growth is 126 ± 12%.

Question: With `Oc1ccc(C2CNCCc3c2cc(O)c(O)c3Cl)cc1` (stereo not drawn) [Fenoldopam hydrochloride] as the molecule, how does the parasite growth read?
Answer: The parasite growth was 105 ± 14%.

Question: `CCN(CC)CCCCC1CCN(CC(=O)N2c3ccccc3C(=O)Nc3cccnc32)CC1` was tested. Which parasite growth did it give?
Answer: Its parasite growth is 141 ± 17%.

Question: With `c1ccc2nc(C3=NCCN3)cnc2c1` [BU 239 hydrochloride] as the molecule, how does the parasite growth read?
Answer: The parasite growth was 102 ± 22%.

Question: `COc1ccc(C2CNC(=O)C2)cc1OC1CCCC1` (stereo not drawn) [Rolipram] was tested. Which parasite growth did it give?
Answer: Its parasite growth is 92.1 ± 23%.

Question: `NC(C(=O)O)c1ccc(C(=O)O)c(C(=O)O)c1` (racemic) was tested. Which parasite growth did it give?
Answer: The parasite growth was 101 ± 31%.

Question: `CC(C)C[C@H](NC(=O)[C@@H](O)[C@H](N)Cc1ccccc1)C(=O)O` [Bestatin] was tested. Which parasite growth did it give?
Answer: The parasite growth was 136 ± 6.9%.

Question: `COc1ccc(NC(=O)c2ccc(-c3ccc(-c4noc(C)n4)cc3C)cc2)cc1N1CCN(C)CC1` was tested. Which parasite growth did it give?
Answer: The parasite growth was < 0%.

Question: With `CC(C)(Sc1ccc(CCN(CCCCC2CCCCC2)C(=O)NC2CCCCC2)cc1)C(=O)O` as the molecule, how does the parasite growth read?
Answer: The parasite growth was 87.9 ± 17%.

Question: With `CS(=O)(=O)c1ccc(Cn2c3c(c4cc(F)cc(F)c42)CCCC3CC(=O)O)cc1` (stereo not drawn) as the molecule, how does the parasite growth read?
Answer: Its parasite growth is 120 ± 6.7%.

Question: For `O=C1NC(c2cccc([N+](=O)[O-])c2)=CCN1c1ccccc1O` [Icilin], which parasite growth is on record?
Answer: Its parasite growth is 128 ± 36%.

Question: How did the parasite growth turn out when `O=C(OCCN1CCCCC1)c1c[nH]c2ccccc12` was run?
Answer: Its parasite growth is 113 ± 7.7%.

Question: For `CN(C)C(=O)n1nnnc1Cc1ccc(-c2ccccc2)cc1`, which parasite growth is on record?
Answer: The parasite growth was 84.9 ± 38%.

Question: With `N[C@@H](CS(=O)O)C(=O)O` [L-Cysteinesulfinic acid] as the molecule, how does the parasite growth read?
Answer: The parasite growth was 61 ± 6.7%.

Question: How did the parasite growth turn out when `CCN(c1ccccc1)c1cc(=NC)n(C)c(C)n1` was run?
Answer: Its parasite growth is 59 ± 11%.

Question: Which parasite growth does the source give for `CCCCCCCCCCCC1=C(O)C(=O)C=C(O)C1=O` [Embelin] here?
Answer: Its parasite growth is 122 ± 4.3%.

Question: With `CC(/C=C/c1cccc(Oc2ccc(F)cc2)c1)N(O)C(N)=O` (stereo not drawn) as the molecule, how does the parasite growth read?
Answer: Its parasite growth is 184 ± 12%.

Question: For `CC(NC(=O)c1ccccc1/N=C/c1c(O)ccc2ccccc12)c1ccccc1` (stereo not drawn) [Sirtinol], which parasite growth is on record?
Answer: Its parasite growth is 97.5 ± 34%.

Question: `COc1ccc([C@H]2CNC(=O)C2)cc1OC1CCCC1` [(S)-(+)-Rolipram] was tested. Which parasite growth did it give?
Answer: Its parasite growth is 116 ± 30%.

Question: How did the parasite growth turn out when `Cc1cccc(/C=C/c2ccccc2)n1` was run?
Answer: The parasite growth was 99.2 ± 63%.

Question: Which parasite growth does the source give for `CCOC(=O)C1=C(C)NC(=S)NC1c1cccc(O)c1` (stereo not drawn) [Monastrol] here?
Answer: Its parasite growth is 126 ± 29%.

Question: `CC(=O)OCCNC(=O)c1cccnc1` [N-[2-(Acetoxy)ethyl]-3-pyridinecarboxamide] was tested. Which parasite growth did it give?
Answer: Its parasite growth is 117 ± 13%.

Question: How did the parasite growth turn out when `CCOC(=O)C1=C(N)Oc2ccc(Br)cc2C1C(C#N)C(=O)OCC` (stereo not drawn) was run?
Answer: Its parasite growth is 135 ± 2.5%.

Question: `CCCCCCCC/C=C\CCCCCCCC(=O)NCCO` [Oleylethanolamide] was tested. Which parasite growth did it give?
Answer: Its parasite growth is 135 ± 21%.

Question: How did the parasite growth turn out when `CN(Cc1ccccc1)C(=O)[C@H](Cc1ccc2ccccc2c1)NC(=O)[C@@H]1C[C@@H](O)CN1C(=O)c1cn(C)c2ccccc12` was run?
Answer: The parasite growth was 138 ± 4.8%.

Question: Which parasite growth does the source give for `O=C(CCCN1CCC(O)(c2ccc(Cl)cc2)CC1)c1ccc(F)cc1` [Haloperidol hydrochloride] here?
Answer: Its parasite growth is 134 ± 39%.

Question: Which parasite growth does the source give for `O=c1c(O)c(-c2ccc(O)cc2)oc2cc(O)cc(O)c12` [Kaempferol] here?
Answer: Its parasite growth is 155 ± 7.1%.

Question: How did the parasite growth turn out when `CC(C)NCC(O)c1ccc(O)c(O)c1` (stereo not drawn) [Isoproterenol hydrochloride] was run?
Answer: The parasite growth was 172 ± 14%.

Question: Which parasite growth does the source give for `Cn1cc(/C=C2\C(=O)Nc3cccnc32)c2ccccc21` here?
Answer: The parasite growth was 131 ± 5.3%.

Question: With `COc1cccc(OC)c1OCCNCC1COc2ccccc2O1` (stereo not drawn) [WB 4101 hydrochloride] as the molecule, how does the parasite growth read?
Answer: The parasite growth was 93.3 ± 33%.

Question: `CC1(C)O[C@@H]2[C@@H](CO[C@@]3(COS(N)(=O)=O)OC(C)(C)O[C@@H]23)O1` [Topiramate] was tested. Which parasite growth did it give?
Answer: Its parasite growth is 112 ± 8.3%.

Question: With `COCCOC(=O)C1=C(C)NC(C)=C(C(=O)OC/C=C/c2ccccc2)C1c1cccc([N+](=O)[O-])c1` (stereo not drawn) [Cilnidipine] as the molecule, how does the parasite growth read?
Answer: Its parasite growth is 27.9 ± 21%.

Question: `C1CCC(N=C(NC23CC4CC(CC(C4)C2)C3)N2CCOCC2)CC1` was tested. Which parasite growth did it give?
Answer: The parasite growth was 100 ± 31%.

Question: With `CN1C(=O)C(Cc2c[nH]c3ccccc23)NC1=S` (stereo not drawn) [Necrostatin-1] as the molecule, how does the parasite growth read?
Answer: Its parasite growth is 186 ± 6.6%.

Question: For `CCCCC#Cc1nc(NC)c2ncn([C@@H]3O[C@H](CO)[C@@H](O)[C@H]3O)c2n1`, which parasite growth is on record?
Answer: Its parasite growth is 143 ± 8.2%.
